# Measured values published in PubChem BioAssay (NCATS).
# Several values for one entry are separate records, joined by “and”; a condition that tells them apart may be missing. Equal values may be shown once. Inconclusive results are not listed. A number with no mark means an inactive call. Activity calls are given as the source filed them. Calls follow the shape of the dose curve; as a rule, active = well fitted inhibition curve with a large enough effect; inconclusive = small, poorly fitted or top-dose-only effect; inactive = flat fitted curve, though single readings scatter.
# What was measured:
# Assay in all cases: Cytotoxic Profiling of Annotated Libraries Using Quantitative High-Throughput Screening (AID 1296008); also: nearly all actives have a fitted effect of over 60% in size
# Settings in all cases: Five cell lines viability, CellTiter-Glo ATP luminescence, 48-72 h; max response: active compounds read low
# [1] = tested on: HaCat
# Method in brief: (§1)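 Cells exposed to compounds for 48 or 72 hr at 37 degrees Celsius. Viability read as ATP-coupled luminescence with CellTiter-Glo after 10 min at room temperature.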
# [2] = tested on: NIH3T3
# Method in brief: as §1
# [3] = tested on: KB-3-1
# Method in brief: as §1
# % is scaled to controls: 0 for no effect and ±100 for the full control effect; potency is read from the fitted curve at half-maximal effect.
structure (smiles),measurement,setting,value
CN1CCN(c2ccc(C(=O)Nc3n[nH]c4ccc(Cc5cc(F)cc(F)c5)cc34)c(NC3CCOCC3)c2)CC1,Potency,[1],18.4 µM (active) and 14.8 µM (active)
same,Potency,[2],10500 nM (active)
CCC(C)C(=O)OC1CC(O)C23C4OCC5(C(O)CC2C1(C)C(O)O4)C3C(=O)CC1(C)C(c2ccoc2)CC2OC215 (configuration not stated),Potency,[3],1780 nM (active)
CC(=O)OC1C(=O)C2(C)C(O)CC3OCC3(OC(C)=O)C2C(OC(=O)c2ccccc2)C2(O)CC(OC(=O)C(O)C(NC(=O)c3ccccc3)c3ccccc3)C(C)=C1C2(C)C (configuration not stated),Potency,[3],8.2 nM (active)
same,Potency,[2],92 nM (active)
CC1(C)CC[C@]2(C(=O)O[C@@H]3O[C@H](CO)[C@@H](O)[C@H](O)[C@H]3O)CC[C@]3(C)C(=CCC4[C@@]5(C)C[C@@H](O)[C@H](O)[C@](C)(C=O)C5CC[C@]43C)[C@@H]2[C@@H]1O (some centres not stated),outcome,[3],inactive
same,max response,[2],0.296%
CCN1CCN(Cc2ccc(NC(=O)Nc3ccc(Oc4cc(NC)ncn4)cc3)cc2C(F)(F)F)CC1,Potency,[3],6510 nM (active)
same,max response,[2],-75.2%
CCCC1(c2ccccc2)NC(=O)N(CC(=O)N(C)Cc2c(F)cccc2Cl)C1=O (configuration not stated),max response,[3],-1.57%
same,max response,[2],-2.22%
CCNC(=O)C1OC(n2cnc3c(N)nc(NCCc4ccc(CCC(=O)O)cc4)nc32)C(O)C1O (configuration not stated),max response,[3],-5.77%
same,max response,[2],-0.422%
Cc1cccc(/C=N/Nc2cc(N3CCOCC3)n3nc(-c4ccncc4)cc3n2)c1,max response,[3],-17.8%
same,Potency,[2],651 nM (active)
CC1OC(O[C@H]2CC[C@@]3(C)C(CC[C@]4(C)C3CC=C3C5CC(C)(C)CC[C@]5(C(=O)OC5OC(CO)C(OC6OC(COC7OCC(O)C(O)C7O)C(O)C(O)C6O)C(O)C5O)CC[C@]34C)C2(C)C)C(O)C(O)C1OC1OCC(OC2OCC(O)C(O)C2O)C(O)C1O (some centres not stated),outcome,[3],inactive
same,max response,[2],-4.7%
O=C(O)/C=C/c1ccc(-c2ccc(O)c(C34CC5CC(CC(C5)C3)C4)c2)cc1,Potency,[3],2060 nM (active)
same,Potency,[2],920 nM (active)
O=C(Nc1ccc(S(=O)(=O)C(F)(F)F)cc1)C1=CCN(c2ncccc2C(F)(F)F)CC1,Potency,[3],23100 nM (active)
same,Potency,[2],16400 nM (active)
CC1OC2OC(=O)C3(C)CC4=C(CO)C5=C(CC(=O)C4(C)C(C1=O)C23)C(C)(C)OC(=O)C5 (configuration not stated),max response,[3],2.12%
same,max response,[2],-2.31%
CC1=C(C(=O)O[C@@H]2O[C@H](COC3OCC(O)C(O)C3O)[C@@H](O)[C@H](O)[C@H]2O)C(C)(C)CCC1 (some centres not stated),max response,[3],-5.04%
same,max response,[2],-7.14%
CC1CCC2(C(=O)O)CCC3(C)C(=CCC4C5(C)CCC(OC(=O)/C=C/c6ccccc6)C(C)(C)C5CCC43C)C2C1C (configuration not stated),max response,[3],3.54%
same,max response,[2],-3.46%
O=C(c1ccc(/C=C/c2n[nH]c3ccccc23)cc1)N1CCNCC1,Potency,[3],5800 nM (active)
same,Potency,[2],4610 nM (active)
C=C1C(O)C(O)C2(CC3C(C)=CCC4C(C)(CO)CCCC34C)OC2C1O (configuration not stated),max response,[3],-3.07%
same,max response,[2],-5.46%
Nc1nccn2c(C3CCC(C(=O)O)CC3)nc(-c3cc4cccc(Cl)c4[nH]3)c12 (configuration not stated),Potency,[3],1840 nM (active)
same,Potency,[2],7310 nM (active)
CCC[C@@H]1O[C@@H]2C[C@H]3[C@@H]4CCC5=CC(=O)C=C[C@]5(C)[C@H]4[C@@H](O)C[C@]3(C)[C@]2(C(=O)CO)O1,outcome,[3],inactive
same,max response,[2],-20.8%
C/C=C/C=C/C=C/C(=O)OC1C=C(C=O)C(O)(C(=O)O)C2(C)CCCC(C)(C)C12 (configuration not stated),max response,[3],7.06%
same,max response,[2],3.49%
CCNC(=O)Nc1ccc(-c2nc3c(c(N4CCOC[C@@H]4C)n2)CCN(c2ncccn2)C3)cc1,Potency,[3],291 nM (active)
same,Potency,[2],1030 nM (active)
C=C1C(=O)O[C@@H]2[C@H]1CCC(C)=C1CCC(=O)O[C@]12C,max response,[3],-23.5%
Cn1c(=O)n(-c2ccc(C(C)(C)C#N)cc2)c2c3cc(C#Cc4cccnc4)ccc3ncc21,Potency,[3],142 nM (active)
same,Potency,[2],200 nM (active)
C[C@@H]1C(=O)O[C@H]2[C@@H](O)C34[C@H]5C[C@@H](C(C)(C)C)C36[C@@H](OC(=O)[C@@H]6O)O[C@@]4(C(=O)O5)[C@@]12O (some centres not stated),max response,[3],-6.44%
same,max response,[2],-0.498%
CCN(CC)CCN(Cc1ccc(-c2ccc(C(F)(F)F)cc2)cc1)C(=O)Cn1c(SCc2ccc(F)cc2)nc(=O)c2c1CCC2,Potency,[3],20600 nM (active)
same,Potency,[2],4610 nM (active)
CC/C=C\C/C=C\C/C=C\CCCCCCCC(=O)OCC(O)COC1OC(CO)C(O)C(O)C1O (configuration not stated),outcome,[3],inactive
same,max response,[2],-3.16%
C=CC1C(OC2OC(CO)C(O)C(O)C2O)OC=C(C(=O)OC)C1CC1CC(=O)CC(CCc2ccc(O)cc2)O1 (configuration not stated),max response,[3],0.837%
same,max response,[2],-7.36%
COc1ccc(C2COc3cc(O)ccc3C2)c(O)c1 (configuration not stated),max response,[3],-10.5%
same,max response,[2],4.68%
CC(Oc1cc(-n2cnc3ccc(CN4CCN(C)CC4)cc32)sc1C(N)=O)c1ccccc1C(F)(F)F (configuration not stated),Potency,[3],651 nM (active)
same,Potency,[2],8200 nM (active)
O=C(Nc1ccc(-c2ccncc2)cc1)N[C@H](CO)c1ccccc1,outcome,[3],inactive
same,max response,[2],-5.95%
Cc1[nH]c2ccccc2c1CCNC(=O)c1ccccc1F,max response,[3],3.4%
same,max response,[2],2.05%
Cc1cccc(C)c1OCc1cc(C(=O)N2CCC(c3ccncc3)CC2)no1,Potency,[3],8200 nM (active)
same,max response,[2],-17.2%
CC[C@@](C)(Nc1ccnc(-c2c[nH]c3ncccc23)n1)C(=O)NCC(F)(F)F,outcome,[3],inactive
same,Potency,[2],14600 nM (active)
CC(=O)C1=C(C)N(c2cccc(C(F)(F)F)c2)C(=O)N[C@H]1c1ccc(C#N)nc1,max response,[3],1.77%
same,max response,[2],-21.8%
COC(=O)N(C)c1c(N)nc(-c2nn(Cc3ccccc3F)c3ncccc23)nc1N,max response,[3],0.515%
same,max response,[2],0.88%
COc1cc2c(cc1OC)N1C(=O)C[C@]34C=CCN5CC[C@@H]2[C@@H](CC3)[C@]514,max response,[3],7.8%
same,max response,[2],-2.04%
C[C@H](Oc1ccc(S(C)(=O)=O)cc1C(=O)N1CCN(c2ncc(C(F)(F)F)cc2F)CC1)C(F)(F)F,max response,[3],4.57%
same,max response,[2],-19.7%
CNC(=S)NS(=O)(=O)c1cc(CCNC(=O)c2cc(Cl)ccc2OC)ccc1OC,max response,[3],-4.17%
same,max response,[2],-5.29%
C=C1CC23CC1CCC2C12OC(=O)C(C)(CCC1O)C2C3C(=O)O (configuration not stated),outcome,[3],inactive
same,max response,[2],3.76%
CC(=O)O[C@H]1C[C@@]2(C)[C@@H](CC[C@H]3[C@@]4(C)C=CC(=O)[C@@H](C)[C@@H]4[C@H](O)C(=O)[C@@]32C)/C1=C(/CCC=C(C)C)C(=O)O,max response,[3],4.45%
same,max response,[2],-3.01%
CO[C@@H](C)Cn1c(=O)n(C)c2cnc3ccc(-c4cncc(C(C)(C)O)c4)cc3c21,Potency,[3],651 nM (active)
same,Potency,[2],326 nM (active)
Cn1cc(S(=O)(=O)c2ccc(Cl)cc2)c2cccc(N3CCNCC3)c21,Potency,[3],20600 nM (active)
same,Potency,[2],18400 nM (active)
Cc1nc(Nc2n[nH]c3c2CN(C(=O)NC(CN(C)C)c2ccccc2)C3(C)C)c2sccc2n1 (configuration not stated),Potency,[3],1840 nM (active)
same,Potency,[2],8200 nM (active)
O=C1OCc2cc3cccc(O[C@@H]4O[C@H](CO)[C@@H](O)[C@H](O)[C@H]4O)c3c(O)c21,outcome,[3],inactive
same,max response,[2],0.153%
C[C@@H]1C[C@H]2O[C@@H]2/C=C\C=C\C(=O)Cc2c(Cl)c(O)cc(O)c2C(=O)O1,Potency,[3],1100 nM (active)
same,Potency,[2],1740 nM (active)
C[C@H](NC(=O)CCc1nc2ccccc2c(=O)[nH]1)c1ccccc1,max response,[3],-7.76%
same,max response,[2],-5.46%
C[C@H](NC(c1cccc(C[P+](=O)O)c1)[C@H](C)O)c1ccc(Cl)c(Cl)c1 (some centres not stated),outcome,[3],inactive
same,max response,[2],3.54%
CC(C)NCC(C(=O)N1CCN(c2ncnc3c2C(C)CC3O)CC1)c1ccc(Cl)cc1 (configuration not stated),max response,[3],-24.2%
same,max response,[2],3.08%
COC1CC(O[C@H]2CC[C@@]3(C)C(=CC[C@]4(O)C3[C@H](OC(C)=O)[C@@H](OC(=O)c3ccccc3)[C@]3(C)[C@@H](C(C)=O)CC[C@@]34O)C2)OC(C)C1OC1CC(OC)C(OC2CC(OC)C(OC3OC(C)C(OC4OC(CO)C(O)C(O)C4O)C(OC)C3O)C(C)O2)C(C)O1 (some centres not stated),max response,[3],0.0608%
same,max response,[2],-0.853%
COC(=O)CC1CC(c2ccc(O)cc2)=NO1 (configuration not stated),max response,[3],-14.5%
same,max response,[2],-0.902%
C[S+](CC[C@H](N)C(=O)[O-])C[C@H]1O[C@@H](n2cnc3c(N)ncnc32)[C@H](O)[C@@H]1O (some centres not stated),max response,[3],3.65%
same,max response,[2],-4.29%
O=S(=O)(NCC1CC1)c1ccc(Nc2nccc(N3CCCc4cc(O)ccc43)n2)cc1,Potency,[3],14600 nM (active)
same,Potency,[2],5800 nM (active)
COc1cc(C2c3cc4c(c(O)c3CC(CO)C2C(=O)O)OCO4)cc(OC)c1O (configuration not stated),Potency,[3],2000 nM (active)
same,Potency,[2],2820 nM (active)
NCc1ccc(Nc2ncc(F)c(Nc3ccccc3)n2)cc1,Potency,[3],8200 nM (active)
same,Potency,[2],14600 nM (active)
COC(=O)C[C@H]1C(C)(C)[C@H](OC(=O)C(C)C)[C@@]2(O)C(=O)[C@]1(C)C1CC[C@]3(C)C(CC(=O)O[C@H]3c3ccoc3)[C@]13O[C@@H]32 (some centres not stated),max response,[3],8.04%
same,max response,[2],3.21%
CC(=O)NCC(=O)N1C2CCC1c1cc(Nc3ncc(C(F)(F)F)c(NC4CCC4)n3)ccc12 (configuration not stated),Potency,[3],1030 nM (active)
same,Potency,[2],1300 nM (active)
NC(=O)Nc1cc(-c2cccc(F)c2)sc1C(=O)NC1CCCNC1 (configuration not stated),Potency,[3],580 nM (active)
same,Potency,[2],517 nM (active)
Cc1cccc2c1NC(=O)C2(c1ccc(O)cc1)c1ccc(O)cc1,max response,[3],-4.45%
same,max response,[2],-15.5%
